# Only some compounds are listed: those with a hit (about 19% of all), similar ones and a draw of the others.
# Giardia kill: Giardia lamblia killing; Giardia lamblia trophozoite viability; activity change, % at 7.66 µM, hits read low; 0.15% of 340,000 active; in the data active = activity change below about -80%; inconclusive = between about -30% and that limit;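 also: parasites exposed to compound for two days anaerobically before the ATP read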
#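 Viability, read as ATP luminescence: trophozoites at 100 cells/well, compound added, 48 hrs anaerobic at 37 deg C, then 15-30 min room-temperature development before reading.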
# IL1B secr inh: inflammasome signaling inhibition, IL-1 beta readout. THP-1 LPS/ATP IL-1B secretion, AlphaLISA, 16 h; stronger effect = lower value. activity change, % at 57.5 µM. 4.7% of 360,000 active; in the data active = activity change below about -50%; inconclusive = mostly about -30% to -49%
#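 Secreted IL-1B measured by AlphaLISA bead assay after 16 h compound exposure of THP-1 cells; compounds (final up to 57.5 uM) added 1 h before LPS (250 ng/mL) and ATP (1.25 mM) stimulation; lower signal means less secretion.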
# TDP1 inh: TDP1 (human) enzyme inhibition; recombinant TDP1, AlphaScreen DNA substrate cleavage; Potency, µM (highest dose often 130 µM), inactives show top-dose activity change, negative = inhibition, usual class: inhibitors; 0.28% of 350,000 active; also: potency is read from the fitted curve at half-maximal effect; nearly all actives have a fitted effect of over 40% in size
# Target sequence (Q9NUW8 whole entry, looked up): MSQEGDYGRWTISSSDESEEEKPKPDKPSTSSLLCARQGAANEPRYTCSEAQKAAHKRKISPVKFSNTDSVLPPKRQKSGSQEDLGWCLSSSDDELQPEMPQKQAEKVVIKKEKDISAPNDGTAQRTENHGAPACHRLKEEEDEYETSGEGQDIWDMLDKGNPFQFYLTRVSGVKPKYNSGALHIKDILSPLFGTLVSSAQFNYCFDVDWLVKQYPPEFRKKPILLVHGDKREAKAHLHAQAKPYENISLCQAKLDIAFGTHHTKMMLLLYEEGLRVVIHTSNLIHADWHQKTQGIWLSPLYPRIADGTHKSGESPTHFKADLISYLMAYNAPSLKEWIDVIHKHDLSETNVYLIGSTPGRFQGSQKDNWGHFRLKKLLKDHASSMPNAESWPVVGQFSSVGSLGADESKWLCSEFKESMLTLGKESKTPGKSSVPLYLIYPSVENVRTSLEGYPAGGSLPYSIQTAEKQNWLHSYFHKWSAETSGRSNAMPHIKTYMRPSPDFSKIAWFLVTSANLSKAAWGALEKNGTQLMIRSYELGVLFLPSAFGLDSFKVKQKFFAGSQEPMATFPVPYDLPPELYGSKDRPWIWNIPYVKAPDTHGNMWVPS
#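 Signal: AlphaScreen proximity between streptavidin donor and anti-FITC acceptor beads on intact substrate. Reaction: Tdp1 1 nM, substrate 15 nM final, 5 min RT after 15 min compound preincubation.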
# TDP1 cell noCPT: qHTS for Inhibitors of human tyrosyl-DNA phosphodiesterase 1 (TDP1): qHTS in cells in absence of CPT; DT40 Tdp1-/- hTDP1 cells, no CPT, ATP luminescence, 48 h; Potency, µM (titrated, usually from 46.2 µM), without a hit: at the top dose activity change, negative = growth inhibition, actives largely listed as inhibitors; 15% of 420,000 active; also: potency is read from the fitted curve at half-maximal effect; nearly all actives have a fitted effect of over 55% in size
#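 Chicken DT40 Tdp1-/- cells stably complemented with human TDP1 were seeded at 400 cells/well with DMSO in place of 20 nM camptothecin. After compound pinning, cells grew at least 48 hr at 37 °C; viability read by CellTiter-Glo luminescence.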
# ELG1 DNA repair: blocks ELG1-dependent DNA repair in HEK293T cells. AID 504467. HEK293T ELG1-luciferase reporter, luminescence, 16 h; DNA damage induced by 5-fluorouridine. Potency, µM (titrated, usually from 46.1 µM), without a hit: at the highest dose activity change, negative = inhibition, actives largely listed as inhibitors. 2.3% of 330,000 active; also: potency is read from the fitted curve at half-maximal effect; nearly all actives have a fitted effect of over 55% in size
#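 Cells (2,000 per well) received 5-fluorouridine plus test compound or DMSO and were incubated 16 hr at 37 °C, 5% CO2. Luciferase activity was read by luminescence 30 min after ONE-Glo addition; signal suppression marked inhibition of damage-induced ELG1 function.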
# TDP1 cell CPT: DT40-hTDP1 cell growth loss with CPT. chicken DT40 Tdp1-/-;hTDP1 cells + 20 nM CPT, ATP luminescence, 48 h. Potency, µM (doses to about 46.2 µM), for the others: at the top dose activity change, negative = growth inhibition, usual class: inhibitors. 12% of 420,000 active. AID 686979; also: potency is read from the fitted curve at half-maximal effect; nearly all actives have a fitted effect of over 55% in size
#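 Cell growth measured by CellTiter-Glo luminescence after a minimum 48 h, 37 C compound exposure with 20 nM CPT in Tdp1-knockout DT40 cells stably expressing hTDP1, seeded 400/well; qHTS titration format.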
# Starred values were filed as active, the others as inactive; ? = inconclusive; . = no result shown; [ ] = another dose, or the depositor's remark. Unless noted, calls follow the shape of the dose curve; as a rule, active = well fitted curve in the direction sought with a large enough effect; inconclusive = small, poorly fitted or top-dose-only effect, or another doubt; inactive = no such curve, though single readings can be large; an effect the other way counts as inactive or inconclusive. % is scaled to controls: 0 for no effect and ±100 for the full control effect.
SMILES,Giardia kill,IL1B secr inh,TDP1 inh,TDP1 cell noCPT,ELG1 DNA repair,TDP1 cell CPT
CC(=O)N1CCc2c(sc(NC(=O)CCS(=O)(=O)c3ccc(C)cc3)c2C#N)C1,6,17,-9%,?,1%,?
Cc1ccc2cc(CN(CC3CCCO3)C(=S)NCc3ccco3)c(=O)[nH]c2c1 (stereo unspecified),-10,?,3%,-14%,?,-2%
Cc1ccc2c(CN3CCN(c4ccccc4F)CC3)cc(=O)oc2c1,.,0,.,?,.,?
Cc1ccccc1Nc1nc(-c2ccccc2)c(C(=O)Nc2cccnc2)s1,4,?,-1%,?,23µM*,?
O=C(CSCc1ccc(Br)cc1)Nc1ccccc1C(=O)N1CCOCC1,12,6,.,16µM*,.,?
CCOC(=O)c1cnc2cc(C(F)(F)F)ccc2c1N1CCN(c2ccc(F)cc2)CC1,.,.,1%,21µM*,.,?
O=C(CSc1nc2c([nH]c3ccccc32)c(=O)n1-c1ccccc1)Nc1ccccc1F,.,.,3%,?,.,?
CCCCC/C=C/C1=CC(=O)C[C@H](c2ccc(OC)c(OC)c2)C1,-13,-22,1%,10µM*,-24%,21µM*
C/C(=N\NC(=O)c1ccc(NS(=O)(=O)c2cccs2)cc1)c1ccc(Cl)cc1,9,-5,6%,23µM*,15%,?
CCOC(=O)c1c(NC(=O)COc2cccc(C(F)(F)F)c2)sc2c1CCCCC2,.,.,-10%[12.3 µM],-8%,.,-11%
CCOC(=O)[C@@H]1[C@H]2COc3cc(OC)ccc3[C@@H]2N2C(=O)N(c3ccc(C(F)(F)F)cc3)C(=O)[C@@]12C,7,-2,.,13µM*,2%,?
CCCN(CCC)c1nc(N)c(C#N)c(CC#N)c1C#N,5,25,10%,23µM*,-26%,15µM*
COc1ccc(NC(=O)c2cc(-c3ccc(F)cc3OC(C)C)n[nH]2)c(OC)c1,.,-27,.,?,.,?
CC1CCN(S(=O)(=O)c2ccc3nc(-c4ccccn4)cc(C(=O)NCCN(C)Cc4ccccc4)c3c2)CC1,-3,-10,1%,5.8µM*,14%,7.3µM*
Cc1ccc(-c2nc3ccccc3[nH]2)cc1NC(=S)NC(=O)c1ccccc1Br,-18,-56*,4%,15µM*,?,?
CCOc1ccc(Br)cc1C1C(C(=O)Nc2ccccc2OC)=C(C)Nc2nnnn21 (stereo unspecified),.,.,-4%,-14%,.,-30%
Cc1cc(N2CCOCC2)nc2ccc(NC(=O)C3CCC(C)CC3)cc12 (stereo unspecified),-10,-12,2%,?,-2%,?
COc1cc2c(cc1OC)CN(CCC(C)c1ccc(Cl)cc1)CC2 (stereo unspecified),-10,-21,.,16µM*,.,15µM*
COc1cccc2sc(Nc3nc(-c4ccccn4)cs3)nc12,.,.,11%,.,?,.
c1ccc(Cn2c(CN3CCCC3)nc3ccccc32)cc1,17,-20,4%,16µM*,-2%,?
CCOC(=O)c1ccc(Nc2nc(C)nc3c2nnn3Cc2ccccc2)cc1,-1,0,2%,?,-21%,?
CCC1CCCCC1,.,.,11%,.,.,.
CCOc1ccc(C(=O)OCc2cc(=O)n3nc(C4CC4)sc3n2)cc1,.,.,2%,-22%,.,1%
CCOCCn1c(=O)c2c(nc3n2CCN3c2ccc(CC)cc2)n(C)c1=O,-26,54,.,?,.,15µM*
CCOc1ccc(CCNC(=O)c2c(C)nn(-c3ccccc3)c2Cl)cc1OCC,-15,26,3%,?,-1%,16µM*
SMILES,Giardia kill,IL1B secr inh,TDP1 inh,TDP1 cell noCPT,ELG1 DNA repair,TDP1 cell CPT
CCOC(=O)[C@H]1[C@H]2COc3ccc(C)cc3[C@@H]2N2C(=O)c3cc(OC)c(OC)cc3NC(=O)[C@@]12C,?,-15,0%,?,20%,?
C[C@H](CO)N1C[C@H](C)[C@@H](CN(C)S(=O)(=O)c2ccccc2)Oc2ccc(NC(=O)Nc3ccc(C(F)(F)F)cc3)cc2C1=O,0,0,0%,?,21µM*,21µM*
COc1ccc(CN2CCCC(C(=O)c3ccc(SC)cc3)C2)cc1Cn1cccn1 (stereo unspecified),-4,-96*,8%,?,?,?
COc1ccc(C(=O)NC(=S)Nc2ccc(CN3CCOCC3)cc2)cc1,8,.,7%,?,-20%,?
CC(=O)c1c(C)nn(CC(=O)NC2CCCN(Cc3ccc(CC(C)C)cc3)C2)c1C (stereo unspecified),-27,-28,2%,?,-28%,21µM*
Cc1ccc(C(c2nnnn2C2CCCC2)N2c3ccccc3CC2C)cc1 (stereo unspecified),8,1,0%,18µM*,-10%,?
COc1ccc(Cl)cc1Nc1nc2ccc(C)cc2n2cnnc12,-12,60,.,15µM*,?,23µM*
O=C(NCCc1c[nH]c2ccccc12)C(=O)NCC1OCCCN1S(=O)(=O)c1ccccc1 (stereo unspecified),15,0,5%,16µM*,?,-79%
CCN(CCCNC(=O)c1cc2c(=O)[nH]c3ccc(C)cc3c2s1)Cc1ccccc1,.,.,4%,4.6µM*,.,7.3µM*
CCN(CC)S(=O)(=O)c1ccc2c(c1)N(CC(=O)NCCN1CCOCC1)C(=O)CO2,-12,12,1%,4%,10%,0%
COc1ccc(-c2cc(-c3ccc(O)cc3)nc(N)c2C#N)cc1OC,-2,-23,-3%,?,0%,?
CN(C)S(=O)(=O)Nc1cc(Cl)cc(Cl)c1,8,44,-3%,?,14%,18µM*
CSc1ccc(CNc2ncc(-c3cccc([N+](=O)[O-])c3)n2C)cc1,-8,?,.,23µM*,-17%,16µM*
